# Laboratory results from PubChem BioAssay (NCI).
# Compounds without any hit were thinned out: in the full panel of roughly 83,000, 20% have a hit.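 48-hour exposure, single concentration, 96-well plates; percent growth endpoint where 0 means no net growth. Active: below 10.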 Unmarked numbers belong to inactive results. Active and inactive are the calls of the source.
# Legend:
# Assay in all cases: NCI-60 one-dose screen, 48 h (100 = growth as untreated, 0 = no growth, -100 = all killed)
# Conditions in all cases: 10 µM unless noted
# NCI-H23 lung = system: NCI-H23 lung
# NCI-H226 lung = system: NCI-H226 lung
# NCI-H322M lung = system: NCI-H322M lung
# HOP-62 NSCLC = system: HOP-62 NSCLC
# NCI-H460 lung = system: NCI-H460 lung
# HOP-92 NSCLC = system: HOP-92 NSCLC
# NCI-H522 lung = system: NCI-H522 lung
# A549/ATCC NSCLC = system: A549/ATCC NSCLC
# 786-0 renal = system: 786-0 renal
# COLO 205 colon = system: COLO 205 colon
# DU-145 prostate = system: DU-145 prostate
# MALME-3M melanoma = system: MALME-3M melanoma
# MDA-MB-231 breast = system: MDA-MB-231 breast
# RXF 393 renal = system: RXF 393 renal
# SF-268 CNS = system: SF-268 CNS
# SF-295 CNS = system: SF-295 CNS
# SF-539 CNS = system: SF-539 CNS
# UACC-257 melanoma = system: UACC-257 melanoma
# M14 melanoma = system: M14 melanoma
Compound,growth (NCI-H23 lung),growth (NCI-H226 lung),growth (NCI-H322M lung),growth (HOP-62 NSCLC),growth (NCI-H460 lung),growth (HOP-92 NSCLC),growth (NCI-H522 lung),growth (A549/ATCC NSCLC),growth (786-0 renal),growth (COLO 205 colon),growth (DU-145 prostate),growth (MALME-3M melanoma),growth (MDA-MB-231 breast),growth (RXF 393 renal),growth (SF-268 CNS),growth (SF-295 CNS),growth (SF-539 CNS),growth (UACC-257 melanoma),growth (M14 melanoma)
CC(=O)OC[C@H]1O[C@H](OC(C)=O)[C@H](NC(=O)/C=C/CCl)[C@@H](OC(C)=O)[C@@H]1OC(C)=O,75.4%,109%,84.5%,96.1%,96.6%,76.6%,-64% (active),87.6%,68%,74.9%,93.2%,83.2%,46.3%,75.2%,89.3%,87.5%,65.6%,64%,87.5%
COc1ccc(-c2nc(SCC(=O)Nc3ccc(C(=O)/C=C/c4ccc(Cl)cc4)cc3)[nH]c(=O)c2C#N)cc1,85.4%,96.3%,88.8%,100%,99.1%,81.7%,77.4%,101%,105%,86.8%,103%,95.4%,38.1%,97.3%,102%,98.5%,85.8%,102%,77.9%
COc1cc(-c2nn(-c3ccc(Br)cc3)cc2C(=O)O)ccc1O,89.5%,91.7%,95.3%,96.3%,103%,94.5%,67.7%,105%,97.6%,109%,103%,110%,126%,109%,87.8%,101%,128%,107%,102%
CC[N+](CC)=c1sc2c(s1)C(c1ccc(Cl)cc1)Oc1ccc(Cl)cc1-2 (stereo not drawn),6.45% (active),52.1%,16.8%,12.4%,-29.6% (active),-18% (active),-12.9% (active),7.61% (active),30.7%,-69.6% (active),24.4%,-9.37% (active),-38% (active),10.7%,24%,2.98% (active),-22.1% (active),-7.21% (active),17.3%
Clc1ccc2c(NCCNc3nc(N4CCOCC4)nc4ccccc34)ccnc2c1,44%,-22.5% (active),15.9%,-37.1% (active),-29.3% (active),-41.6% (active),-70.6% (active),5.31% (active),-39.9% (active),-67.5% (active),29.9%,-50.9% (active),-56% (active),-39.4% (active),11.5%,-83% (active),-80.2% (active),90.5%,-65.5% (active)
Cc1cc2nc(NC(=O)CN3CCN(CCN4C(=O)c5cccc6cccc(c56)C4=O)CC3)sc2cc1C,89%,89.2%,85.2%,94.9%,91.7%,74.9%,87.3%,70.3%,82.8%,99.6%,91.7%,89.5%,92.4%,87.5%,86.3%,91.2%,80.9%,99.2%,94.3%
Cc1cc(N2CCCCCC2)nc(NC2CCCC(Nc3ccnc4cc(Cl)ccc34)C2)n1 (stereo not drawn),-50.8% (active),-61.3% (active),-70.9% (active),-83% (active),-82.2% (active),-82% (active),-72% (active),-68.3% (active),-96.3% (active),-80.1% (active),-70.7% (active),-89% (active),-88.5% (active),-81% (active),-70% (active),-85.1% (active),-92.1% (active),-78.9% (active),-86.5% (active)
